# Measurements: the supplement of paper PMC7858590
# “And” between values parts separate entries of the source, which are not always exact repeats. Equal entries are not always repeated.
# Test system: human monocyte-derived macrophages (polarized)
# Assay: cell shape (eccentricity) Z-score vs DMSO control; higher = more elongated, M2-like morphology
# Conditions: 5 µM; 24 h; macrophage state: M1-polarized (IFNg + TNFa), cytokines present during treatment
# Procedure: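 Primary-screen hits were rescreened on polarized hMDMs with the differentiating cytokines (IL-4 + IL-13 or IFNg + TNFa) kept in the medium during treatment with compound at 5 uM for 24 h. The eccentricity Z-score vs DMSO wells is averaged over experiments.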
row,SMILES,cell shape (Z-score)
1,CC(C)(C)n1nc(-c2cccc3ccccc23)c2c(N)ncnc21,6.74
2,C=CCn1c(=O)c2cnc(Nc3ccc(N4CCN(C)CC4)cc3)nc2n1-c1cccc(C(C)(C)O)n1,5.45
3,C/C=C/c1ccc2c(c1)O[C@@H](CN(C)C(=O)c1ccccc1)[C@@H](C)CN([C@@H](C)CO)S2(=O)=O,-5.32
4,COc1ccc([C@H]2CNC(=O)C2)cc1OC1CCCC1,-2.33
5,CCN(CC)C(=S)SSC(=S)N(CC)CC,-3.98
6,Clc1ccc(C(Cn2ccnc2)OCc2ccsc2Cl)c(Cl)c1 (stereo not given),-4.98
7,CN1CCN(CCOc2cc(OC3CCOCC3)c3c(Nc4c(Cl)ccc5c4OCO5)ncnc3c2)CC1,4.07
8,CC1(C)CCC(c2ccc(Cl)cc2)=C(CN2CCN(c3ccc(C(=O)NS(=O)(=O)c4ccc(N[C@H](CCN5CCOCC5)CSc5ccccc5)c(S(=O)(=O)C(F)(F)F)c4)cc3)CC2)C1,4.31
9,Cc1[nH]c2ccccc2c1CCNCc1ccc(/C=C/C(=O)NO)cc1,6.17
10,CS(=O)(=O)c1cccc(CNc2nc(Nc3ccc4c(c3)CCC(=O)N4)ncc2C(F)(F)F)c1,-3.99
11,Nc1nc(N)c2nc(-c3cccc(O)c3)c(-c3cccc(O)c3)nc2n1,2.64
12,NC(=O)Nc1cc(-c2cccc(F)c2)sc1C(=O)N[C@H]1CCCNC1,7.81
13,CN(C)CC[C@H](CSc1ccccc1)Nc1ccc(S(=O)(=O)NC(=O)c2ccc(N3CCN(Cc4ccccc4-c4ccc(Cl)cc4)CC3)cc2)cc1[N+](=O)[O-],0.862
14,CC1C(=O)C(=O)[C@@H]2O[C@@H]2C1=O (stereo not given in full),-0.0615
15,CC1(C)C(=O)C=CC2(C)C1C=CC1(C)C2CCC2(C)C(c3ccoc3)OC(=O)C3OC312 (stereo not given),-1.04
16,CC1(CCOC2OC(CO)C(O)C(O)C2O)CCC2C(=CCC3C(C)(C(=O)O)CCCC23C)C1 (stereo not given),-2.26
17,c1cc(-c2cnn3cc(-c4ccc(OCCN5CCCCC5)cc4)cnc23)ccn1,1.96
18,NC(=O)Nc1sc(-c2ccc(F)cc2)cc1C(N)=O,7.48
19,COc1cc2nccc(Oc3ccc(NC(=O)Nc4cc(C)on4)c(Cl)c3)c2cc1OC,7.92
20,CC(C)C[C@@H](C=O)NC(=O)[C@H](CC(C)C)NC(=O)[C@H](CC(C)C)NC(=O)OCc1ccccc1,4.21
21,O=C(CCCCCCC(=O)Nc1ccccc1)NO,-0.801
22,C#C[C@]1(O)CC[C@H]2[C@@H]3CCC4=Cc5oncc5C[C@]4(C)[C@H]3CC[C@@]21C,-4.38

# Same assay, conditions: 5 µM; 24 h; macrophage state: M2-polarized (IL-4 + IL-13), cytokines present during treatment
row,SMILES,cell shape (Z-score)
1,C=C(NC(=O)C(=C)NC(=O)c1csc(C2=N[C@@H]3c4csc(n4)[C@H]4NC(=O)c5csc(n5)[C@H]([C@](C)(O)[C@@H](C)O)NC(=O)[C@H]5CSC(=N5)/C(=C/C)NC(=O)[C@H]([C@@H](C)O)NC(=O)c5csc(n5)[C@]3(CC2)NC(=O)[C@H](C)NC(=O)C(=C)NC(=O)[C@H](C)NC(=O)[C@H]([C@@H](C)CC)N[C@@H]2C=Cc3c([C@H](C)O)cc(nc3[C@H]2O)C(=O)O[C@@H]4C)n1)C(N)=O,-11
2,COc1ccc(/C=C/C(=O)O)cc1OC,1.19
3,Oc1ccc(/C=C/c2cc(O)cc(O)c2)cc1,-0.6
4,COc1cc2c(cc1-c1coc3c4c(ccc3c1=O)OC(C)(C)C=C4)OCO2,-5.25
5,CNCCC(Oc1ccc(C(F)(F)F)cc1)c1ccccc1 (stereo not given),7.81
6,O=C1c2ccc(Nc3ccc(F)cc3F)cc2CCc2ccc(OC[C@H](O)CO)cc21,2.03
7,C[C@H]1CN([C@@H](C)CO)S(=O)(=O)c2ccc(C#Cc3ccncc3)cc2O[C@@H]1CN(C)C(=O)Nc1ccc2c(c1)OCO2,5.87
8,N=C(NCCCCCCNC(=N)NC(=N)Nc1ccc(Cl)cc1)NC(=N)Nc1ccc(Cl)cc1,-10.6 and -7.15
9,COc1ccc(/C=C/C(=O)c2ccc(O)cc2O)cc1,-3.18
10,CC(=O)O[C@H]1C(=O)[C@@]2(C)[C@H]([C@H](OC(=O)c3ccccc3)[C@]3(O)C[C@H](OC(=O)[C@H](O)[C@@H](NC(=O)c4ccccc4)c4ccccc4)C(C)=C1C3(C)C)[C@]1(OC(C)=O)CO[C@@H]1C[C@@H]2O,-14.3 and -18.7
11,Cc1oc(=O)oc1CN1CCN(c2cc3c(cc2F)c(=O)c(C(=O)O)c2n3C(C)S2)CC1 (stereo not given),-6.14
12,CC(=O)OCCNC(=O)c1cccnc1,2.01
13,CC(=O)OCC(=O)[C@@]1(O)[C@H](OC(C)=O)C[C@H]2[C@@H]3CCC4=CC(=O)C=C[C@]4(C)[C@@]3(F)[C@@H](O)C[C@@]21C,-9.46
